In PubChem BioAssay (Tox21) one finds Potency, outcome and max response data, which are given here for 13 compounds.

A short description of assay [1]: A CellTox Green Cytotoxicity Assay to monitor cytotoxicity in HEK293 cells - 40 hour (AID 1224871). Further: nearly all actives have a fitted effect of over 45% in size. Further: potency means the concentration at half of the fitted maximal effect. Put shortly:
(§1)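 Cells (HEK293, 600/well) and dye reagent are dispensed together. After 5 h at 37 C, 23 nL compound is pinned in. Plates stay at 37 C for 40 h with fluorescence read at 0h, 8h, 16h, 24h, 32h and 40h.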

The nature of assay [2]: qHTS RealTime-Glo MT Cell Viability Assay in HEK293 cells - 16 hour (AID 1224872). Further: nearly all actives have a fitted effect of over 50% in size. Further: potency means the concentration at half of the fitted maximal effect. The method, boiled down: (§2)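 HEK293 cells seeded with NanoLuc/prosubstrate reagent, rested 5 h at 37 C, then dosed and kept at 37 C up to 40 h. Nonlytic real-time luminescence from viable cells read at 0, 8, 16, 24, 32 and 40 h.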
Assay [3] in a line: qHTS RealTime-Glo MT Cell Viability Assay in HepG2 cells - 8 hour (AID 1224873). Further: nearly all actives have a fitted effect of over 55% in size. Put shortly: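 HepG2 cells mixed with RealTime-Glo MT reagents (NanoLuc plus cell-permeant prosubstrate) were seeded at 600 cells/well, incubated 5 h at 37 C/5% CO2, then pinned with compounds in DMSO; nonlytic luminescence tracked viability during 40 h treatment.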
For orientation: In qHTS, concentration-response curves come from the screen itself.

A short description of assay [4]: qHTS RealTime-Glo MT Cell Viability Assay in HEK293 cells - 40 hour (AID 1224874). Further: nearly all actives have a fitted effect of over 50% in size. Further: potency means the concentration at half of the fitted maximal effect. The settings on record: RealTime-Glo luminescence; max response: hits give low values. The method, boiled down:
(§3)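 Real-time viability in HEK293: signal arises when living cells convert a prosubstrate for NanoLuc in the medium, so luminescence tracks viable cell number. Compound (23 nL, DMSO) added 5 h post-seeding; kinetic reads at 0–40 h, 37 C.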

Assay [5] in a line: A CellTox Green Cytotoxicity Assay to monitor cytotoxicity in HEK293 cells - 24 hour (AID 1224875). Further: nearly all actives have a fitted effect of over 45% in size. Further: potency means the concentration at half of the fitted maximal effect. Put shortly: as §1
Assay [6] in a line: A CellTox Green Cytotoxicity Assay to monitor cytotoxicity in HepG2 cells - 16 hour (AID 1224876). Further: nearly all actives have a fitted effect of over 45% in size. Further: potency means the concentration at half of the fitted maximal effect. Put shortly: (§4)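 Cells and non-lytic dye reagent are dispensed together (600 HepG2 cells/well) and incubated 5 h before DMSO compound transfer. Kinetic fluorescence is then recorded in the same wells during 40 h at 37 C.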
A short description of assay [7]: qHTS RealTime-Glo MT Cell Viability Assay in HepG2 cells - 32 hour (AID 1224877). Further: nearly all actives have a fitted effect of over 55% in size. Put shortly: (§5)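 HepG2 cells (600/well) were dispensed with RealTime-Glo reagents, incubated 5 h at 37 °C, then treated with compounds in DMSO for up to 40 h. Nonlytic NanoLuc luminescence reflecting viable cells was read at each stated time point.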
Assay [8] in a line: A CellTox Green Cytotoxicity Assay to monitor cytotoxicity in HepG2 cells - 24 hour (AID 1224878). Further: nearly all actives have a fitted effect of over 45% in size. Further: potency means the concentration at half of the fitted maximal effect. Put shortly:
as §4

Assay [9] is described as follows: A CellTox Green Cytotoxicity Assay to monitor cytotoxicity in HepG2 cells - 40 hour (AID 1224879). Further: nearly all actives have a fitted effect of over 40% in size. Further: potency means the concentration at half of the fitted maximal effect. The method, boiled down:
as §4

Assay [10] is described as follows: qHTS RealTime-Glo MT Cell Viability Assay in HEK293 cells - 0 hour (AID 1224880). The method, boiled down: as §3
Assay [11] is described as follows: A CellTox Green Cytotoxicity Assay to monitor cytotoxicity in HEK293 cells - 32 hour (AID 1224881). Further: nearly all actives have a fitted effect of over 40% in size. Further: potency means the concentration at half of the fitted maximal effect. Put shortly:
as §1

Assay [12] is described as follows: A CellTox Green Cytotoxicity Assay to monitor cytotoxicity in HepG2 cells - 0 hour (AID 1224882). Further: nearly all actives have a fitted effect of over 35% in size. Further: potency means the concentration at half of the fitted maximal effect. The method, boiled down:
as §4

Assay [13] is described as follows: A CellTox Green Cytotoxicity Assay to monitor cytotoxicity in HepG2 cells - 32 hour (AID 1224883). Further: nearly all actives have a fitted effect of over 50% in size. Further: potency means the concentration at half of the fitted maximal effect. Put shortly: as §4
Assay [14] in a line: A CellTox Green Cytotoxicity Assay to monitor cytotoxicity in HEK293 cells - 8 hour (AID 1224884). Further: nearly all actives have a fitted effect of over 35% in size. Further: potency means the concentration at half of the fitted maximal effect. Put shortly: as §1
Assay [15] in a line: qHTS RealTime-Glo MT Cell Viability Assay in HepG2 cells - 16 hour (AID 1224885). Further: nearly all actives have a fitted effect of over 50% in size. The method, boiled down: as §5
A short description of assay [16]: qHTS RealTime-Glo MT Cell Viability Assay in HEK293 cells - 24 hour (AID 1224886). Further: nearly all actives have a fitted effect of over 50% in size. Further: potency means the concentration at half of the fitted maximal effect. Put shortly: as §2
Assay [17] in a line: qHTS RealTime-Glo MT Cell Viability Assay in HEK293 cells - 8 hour (AID 1224887). Further: nearly all actives have a fitted effect of over 50% in size. Further: potency means the concentration at half of the fitted maximal effect. Put shortly: as §3
The nature of assay [18]: A CellTox Green Cytotoxicity Assay to monitor cytotoxicity in HEK293 cells - 16 hour (AID 1224888). Further: nearly all actives have a fitted effect of over 35% in size. Further: potency means the concentration at half of the fitted maximal effect. Put shortly: as §1
Assay [19] can be described thus: qHTS RealTime-Glo MT Cell Viability Assay in HepG2 cells - 0 hour (AID 1224889). Further: nearly all actives have a fitted effect of over 50% in size. Put shortly: as §5
A short description of assay [20]: A CellTox Green Cytotoxicity Assay to monitor cytotoxicity in HepG2 cells - 8 hour (AID 1224890). Further: nearly all actives have a fitted effect of over 45% in size. Further: potency means the concentration at half of the fitted maximal effect. Put shortly: as §4

A number with no mark means an inactive call. Results filed as inconclusive are left out. Activity calls are given as the source filed them. The call rests on the fitted dose curve; in most records, active means well fitted curve in the direction sought with a large enough effect in the repeat runs; inconclusive means weak or mixed curves; inactive means no such curve, though single readings can be large; an effect the other way counts as inactive or inconclusive.
On the % scale 0 is the no-effect control and ±100 the full control effect.

Consider `C/C=C1\[C@H]2C=C(C)C[C@]1(N)c1ccc(=O)[nH]c1C2`, for which the Potency result in assay [1], in assay [2], in assay [5], in [6], in assay [7] and in assay [8] was “inactive” in each case. Besides, the Potency result in assay [9], in assay [10], in assay [11], in assay [12], in [13] and in assay [14] was “inactive” each time. Moreover, the Potency result in [16], in assay [17], in assay [18], in [19] and in [20] was “inactive” each time. The outcome in assay [3] and in [15] was inactive. Moreover, the max response in assay [4] is -2.81%.
With `CCC(=O)O[C@]1(C(=O)COC)[C@@H](C)C[C@H]2[C@@H]3CCC4=CC(=O)C=C[C@]4(C)C3(F)[C@@H](O)C[C@@]21C` (stereo not given in full), the Potency entry in [1], in assay [2], in assay [5], in [6], in assay [7] and in [8] was “inactive” each time. Further, the Potency entry in assay [9], in [10], in [11], in [12], in [13] and in assay [14] was “inactive” in each case. Also, the Potency result in assay [16], in [17], in assay [18], in assay [19] and in assay [20] was “inactive” each time. The outcome in assay [3] and in assay [15] was inactive. The max response in assay [4] was -19.2%.
On to `Cc1cc(C)c(C)c(O)c1`, for which the Potency result in assay [1], in assay [2], in [5], in assay [6], in [7] and in assay [8] was “inactive” throughout. Moreover, the Potency result in assay [9], in assay [10], in assay [11], in assay [12], in assay [13] and in assay [14] was “inactive” in each case. Further, the Potency result in [16], in assay [17], in assay [18], in [19] and in [20] was “inactive” throughout. The result in assay [3] and in assay [15] was inactive. In [4], the max response is 0.904%.
On to `CCCCOc1ccc(N)cc1`, for which the Potency entry in assay [1], in assay [2], in assay [5], in [6], in assay [7] and in assay [8] was “inactive” throughout. The Potency result in assay [9], in [10], in assay [11], in [12], in [13] and in assay [14] was “inactive” in each case. Besides, the Potency entry in [16], in assay [17], in assay [18], in [19] and in assay [20] was “inactive” in each case. The result in [3] and in [15] was inactive. The max response in [4] is 0.387%.
Regarding `CCCCCCCCCCCCCCCCN`, the Potency is 12 µM (active) in assay [1]; 10.7 µM (active) in [5]; 23.9 µM (active) in assay [6]; 21.3 µM (active) in assay [8]; 23.9 µM (active) in [9]; 16.9 µM (active) in [11]. The Potency is 21.3 µM (active) in [12]; 23.9 µM (active) in assay [13]; 19 µM (active) in [14]; 19 µM (active) in assay [18]; 21.3 µM (active) in [20]. Further, the Potency result in assay [2], in [7], in [10], in assay [16], in assay [17] and in assay [19] was “inactive” each time. Moreover, the outcome in assay [3] and in [15] was inactive. Moreover, the max response in [4] was 11.5%.
For the compound `CCc1ccc(C(=O)C(C)CN2CCCCC2)cc1` (stereo not given), the Potency result in [1], in [2], in assay [5], in assay [6], in [7] and in [8] was “inactive” in each case. In addition, the Potency result in [9], in assay [10], in assay [11], in assay [12], in [13] and in [14] was “inactive” each time. Besides, the Potency result in assay [16], in assay [17], in assay [18], in [19] and in assay [20] was “inactive” in each case. Moreover, the compound was called inactive in assay [3] and in assay [15]. Also, in assay [4], the max response is 7.68%.
For the compound `CCCCC(CC)COCCC#N` (stereo not given), the Potency entry in [1], in assay [2], in [5], in assay [6], in assay [7] and in assay [8] was “inactive” each time. Moreover, the Potency entry in assay [9], in assay [10], in assay [11], in [12], in assay [13] and in assay [14] was “inactive” each time. The Potency entry in assay [16], in assay [17], in assay [18], in assay [19] and in [20] was “inactive” in each case. Besides, the result in assay [3] and in [15] was inactive. Further, in assay [4], the max response was 12.6%.
As for `C=CC(=O)NC(C)(C)C`, the Potency result in assay [1], in assay [2], in assay [5], in assay [6], in assay [7] and in assay [8] was “inactive” in each case. The Potency entry in assay [9], in [10], in assay [11], in assay [12], in assay [13] and in assay [14] was “inactive” throughout. The Potency result in assay [16], in [17], in assay [18], in assay [19] and in assay [20] was “inactive” throughout. In addition, the outcome in assay [3] and in [15] was inactive. The max response in assay [4] was 1.33%.
Take `O=[N+]([O-])c1ccc(Cl)cc1Cl`: the Potency result in [1], in assay [2], in assay [5], in [6], in assay [7] and in assay [8] was “inactive” in each case. For the same compound, the Potency entry in assay [9], in assay [10], in [11], in [12], in assay [13] and in assay [14] was “inactive” throughout. Besides, the Potency result in [16], in [17], in [18], in assay [19] and in assay [20] was “inactive” in each case. Also, the compound was classed as inactive in assay [3] and in assay [15]. The max response in [4] is 2.44%.
With `Cc1ccc(S(=O)(=O)NC(=O)NC2CCCC2)cc1`, the Potency result in assay [1], in [2], in assay [5], in [6], in [7] and in assay [8] was “inactive” throughout. Further, the Potency entry in assay [9], in [10], in [11], in assay [12], in assay [13] and in [14] was “inactive” in each case. The Potency result in assay [16], in [17], in assay [18], in [19] and in assay [20] was “inactive” throughout. Further, the call in assay [3] and in assay [15] was inactive. Further, the max response in [4] was 0.385%.
Consider `FC1(F)C(F)(F)C(F)(F)C2(F)C(F)(C1(F)F)C(F)(F)C(F)(F)C1(F)C(F)(F)C(F)(F)C(F)(F)C(F)(F)C12F` (stereo not given), for which the Potency entry in assay [1], in assay [2], in assay [5], in assay [6], in assay [7] and in assay [8] was “inactive” throughout. Also, the Potency entry in assay [9], in [10], in assay [11], in assay [12], in [13] and in assay [14] was “inactive” in each case. For the same compound, the Potency result in assay [16], in assay [17], in [18], in assay [19] and in assay [20] was “inactive” throughout. In addition, the result in assay [3] and in [15] was inactive. Moreover, the max response in [4] was 0.279%.
For `O=C(NC1CCN(CCc2c[nH]c3ccccc23)CC1)c1ccccc1`, the Potency entry in assay [1], in assay [5], in assay [6], in assay [7], in assay [8] and in [9] was “inactive” in each case. Besides, the Potency result in assay [10], in [11], in assay [12], in assay [13], in assay [14] and in assay [18] was “inactive” each time. For the same compound, the Potency result in assay [19] and in [20] was “inactive” throughout. Besides, the Potency in assay [2] was 9.52 µM (active); in [4], 9.52 µM (active); in assay [16], 8.49 µM (active); in assay [17], 9.52 µM (active). For the same compound, the call in assay [3] and in [15] was inactive.
For the compound `CCC(C(=O)O)c1ccc(N2Cc3ccccc3C2=O)cc1` (stereo not given), the Potency entry in [1], in assay [2], in [5], in [6], in assay [7] and in assay [8] was “inactive” throughout. Besides, the Potency result in [9], in assay [10], in [11], in assay [12], in [13] and in assay [14] was “inactive” throughout. Moreover, the Potency result in assay [16], in assay [17], in assay [18], in [19] and in [20] was “inactive” throughout. For the same compound, the compound was classed as inactive in assay [3] and in [15]. In assay [4], the max response is -1.19%.
